Source: PubChem
Sampled rows, rich in hits. Any-hit rate of the full collection: about 31%.
CYP2C9 activ: increases human cytochrome P450 2C9 activity | activation factor at 5 µM | recombinant CYP2C9, luciferin-H conversion, luminescence; active compounds read high; factor 1 = untreated enzyme, 0 = blocked | AID 1024 | 1.4% of 96,000 active | P11712;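 active means activation factor of 2 or more for CYP2C9 at a 5 µM dose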
CYP2C19 inhib: human CYP2C19 inhibition | CYP2C19 Supersomes, luciferin-H EGE luminescence, 30 min | AID 778 | 21% of 96,000 active | P33261 | inhibition, % at 5 µM;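 active means CYP2C19 inhibition above a set limit at 5 µM in the primary screen, cut at about 50% in these data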
Target sequence (P33261 whole entry, looked up): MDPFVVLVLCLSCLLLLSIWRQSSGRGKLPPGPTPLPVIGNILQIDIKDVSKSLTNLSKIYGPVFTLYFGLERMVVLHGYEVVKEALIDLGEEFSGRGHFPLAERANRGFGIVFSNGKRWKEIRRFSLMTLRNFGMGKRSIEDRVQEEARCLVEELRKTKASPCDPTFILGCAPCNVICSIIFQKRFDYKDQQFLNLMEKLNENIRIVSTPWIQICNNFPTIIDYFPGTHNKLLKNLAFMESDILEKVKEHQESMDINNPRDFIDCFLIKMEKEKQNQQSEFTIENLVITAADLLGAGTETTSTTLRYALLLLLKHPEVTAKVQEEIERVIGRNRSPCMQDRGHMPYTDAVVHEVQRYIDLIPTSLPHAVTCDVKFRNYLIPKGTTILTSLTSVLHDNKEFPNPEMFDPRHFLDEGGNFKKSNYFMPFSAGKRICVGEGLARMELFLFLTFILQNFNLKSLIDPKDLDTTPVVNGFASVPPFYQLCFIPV
CYP2C9 inhib: blocks human cytochrome P450 2C9; inhibition, % at 5 µM; AID 777; CYP2C9 Supersomes, luciferin-H conversion, luminescence; 20% of 96,000 active;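 active means blocking of liver enzyme CYP2C9 beyond about 50% at 5 µM, limit read from the data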
CYP2C19 activ: increases human CYP2C19 enzyme activity; 96,000 tested, under 10 active; activation factor at 5 µM; recombinant CYP2C19, luciferin-H EGE luminescence; active compounds read high; 0 = fully inhibited enzyme, 1 = untreated enzyme; P33261; AID 1025;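 active means activation factor of at least 2 at 5 µM in the primary screen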
Hits are given with their value; n = inactive.

SMILES	CYP2C9 activ	CYP2C19 inhib	CYP2C9 inhib	CYP2C19 activ
Cn1cc(S(=O)(=O)NCc2ccco2)c(=O)n(C)c1=O	n	n	n	n
CCOc1ccc(-n2cnnn2)cc1S(=O)(=O)N1CCCCC1	n	n	n	n
O=C(Nn1cnnc1)c1ccccc1-c1ccccc1	n	n	n	n
CCOC(=O)n1c(=O)oc2ccccc21	n	n	n	n
COC(=O)C1=C(CSCc2ccco2)NC(=O)NC1c1cc(C)ccc1C (configuration not stated)	n	91	80	n
Cc1cc(C)n2nc(SCn3nnc4ccccc4c3=O)nc2n1	n	72.5	n	n
COCCNC(=O)CN(C(=O)CCC(=O)Nc1nccs1)c1ccccc1OC	n	n	n	n
O=S(=O)(/C=C/c1ccccc1)Nc1ccc(N2CCOCC2)cc1	n	93.7	83.1	n
O=C(Nc1ccccc1)C(Cc1cccs1)c1nn[nH]n1 (configuration not stated)	n	n	n	n
Cc1ccccc1NC(=O)CSCCO	n	n	n	n
O=c1[nH]nc(Cc2ccc(Cl)cc2Cl)c2ccccc12	n	n	n	n
CCOC(=O)N1CCN(c2c(NCCCN3CCCCCC3)c(=O)c2=O)CC1	n	n	n	n
COc1ccc(C(=O)n2c(SC)nc3cc4c(cc32)OCCO4)cc1	n	n	53.6	n
CCC(=O)OCc1cc2cccc(C)c2[nH]c1=O	n	53	n	n
COCCCNC(=O)CC(NS(=O)(=O)c1ccc(C)cc1)c1ccco1 (configuration not stated)	n	n	n	n
CN1CCN(C(=O)c2cc(-c3ccco3)on2)CC1	n	n	n	n
Cc1nnc(NC(=O)CSc2ncnc3scc(-c4ccccc4)c23)s1	n	n	n	n
N#Cc1c(-c2ccccc2)ccnc1Oc1ccccc1	n	53	n	n
CCCSc1nnc(C(C)C)n1N	n	n	n	n
CC(C)c1nc(SCC(=O)Nc2cccc(S(N)(=O)=O)c2)n[nH]1	n	n	n	n
CC(C)(C)C(=O)Nc1nc(-c2ccc3c(c2)OCO3)cs1	n	92	94	n
CN1CCCc2cc3c(C(F)(F)F)cc(=O)oc3nc21	n	n	n	n
N#Cc1c(N)nc2c(c1-c1ccncc1)CCCC2	n	76	n	n
Cc1cccc(C(C)(C)C)c1OCCn1ccnc1	n	98	66	n
CCCC(C)C(=O)Nc1nc(C)c(-c2csc(Nc3ccc(Cl)cc3)n2)s1 (configuration not stated)	n	n	55	n
SMILES	CYP2C9 activ	CYP2C19 inhib	CYP2C9 inhib	CYP2C19 activ
O=C(COC(=O)c1ccccc1Nc1ccccc1)NCc1ccco1	n	n	n	n
O=C(NCCc1ccccc1)c1ccccc1NS(=O)(=O)N1CCCC1	n	89	86	n
CC(C)(C)n1nnnc1C(c1cccs1)N1CCN(c2ccccc2)CC1 (configuration not stated)	n	n	79.0	n
Cc1cccc(OCC2=N/C(=C\N(C)C)C(=O)O2)c1	n	67.3	n	n
CCCOc1ccc(OCCSc2nnc(N)s2)cc1	n	n	n	n
COc1cccc(N2CCN(Cc3nc(N)nc(Nc4ccccc4)n3)CC2)c1	n	n	n	n
CCS(=O)(=O)N1CCC(C(=O)Nc2cccc(C(C)=O)c2)CC1	n	69.5	n	n
CCOC(=O)N1CCN(C(=O)CN(c2cccc(C(F)(F)F)c2)S(C)(=O)=O)CC1	n	n	n	n
CN(C(=O)Nc1ccc(Cl)cc1Cl)[C@H]1c2cc(Br)ccc2OC[C@H]1CO	n	n	87.0	n
Cc1ccc(NC(=O)CC2CS(=O)(=O)CC2CC(=O)Nc2ccc(C)c(C)c2)cc1C (configuration not stated)	n	n	n	n
OCCn1c(SCCOc2ccccc2)nc2ccccc21	n	75	n	n
O=S(=O)(NCC(c1cccnc1)N1CCN(c2ccccc2)CC1)c1cc(F)ccc1F (configuration not stated)	n	n	n	n
COC(=O)Cc1cnc(NC(=O)C2C3CCC(C3)C2C(=O)O)s1 (configuration not stated)	n	n	n	n
CCCC1COC(Cn2cncn2)(c2ccc(C)cc2)O1 (configuration not stated)	n	58	n	n
CC(C)n1nnnc1SCC(=O)NNC(=O)C1CCCCC1	n	n	n	n
O=C(CSc1nc2ccccc2o1)Nc1ccc(Cl)cc1	n	n	n	n
O=C(CN1CCOCC1)Nc1cccc(C(=O)Nc2cccc(C(F)(F)F)c2)c1	n	n	52	n
COCC(=O)Nc1ccc(S(=O)(=O)Nc2ncccn2)cc1	n	n	n	n
Cc1ccc(-c2cc(C(=O)N3CCOCC3)c3ccccc3n2)cc1	n	69.6	n	n
O=C(CN(c1ccc(F)cc1)S(=O)(=O)c1ccc2c(c1)OCCO2)NCc1ccccn1	n	95	64	n
C=CCn1c(SCC(=O)N2CCN(c3ccc(F)cc3)CC2)nnc1-c1cccs1	n	65	n	n
COc1ccc(CNc2nc(NCc3ccc(OC)cc3)n(C(=O)c3ccccc3[N+](=O)[O-])n2)cc1	n	n	69.5	n
COc1ccc(C(=O)Nc2nnc(-c3ccccc3)o2)cc1OC	n	n	n	n
COc1ccc(Nc2oc(COc3ccc(Cl)cc3)nc2C#N)cc1	n	n	n	n
O=C1CC(c2ccc(S(=O)(=O)Nc3cc(C(F)(F)F)cc(C(F)(F)F)c3)cc2)CN1 (configuration not stated)	n	n	79	n
SMILES	CYP2C9 activ	CYP2C19 inhib	CYP2C9 inhib	CYP2C19 activ
COc1ccc(S(=O)(=O)N2CCCC(C(=O)Nc3cccc(C(C)=O)c3)C2)cc1 (configuration not stated)	n	n	n	n
O=C(CN1C2=NCCN2c2ccccc21)c1ccc(Br)cc1	n	n	n	n
COc1ccc(C(C)=O)cc1COC(=O)c1ccc(S(=O)(=O)N2CCOCC2)cc1	n	51.4	93.9	n
CCCCn1c(N)c(-c2nc3ccccc3s2)c2c([N+](=O)[O-])nn(C)c(=O)c21	n	n	n	n
Cc1cc(C)n2nc(NCc3cccc(Br)c3)nc2n1	n	64.4	n	n
CCCCN1C(=O)CC(Nc2ccc(CC)cc2)C1=O (configuration not stated)	n	77.2	n	n
O=C1CC(N2CCN(S(=O)(=O)c3cccc(C(F)(F)F)c3)CC2)C(=O)N1Cc1ccccc1 (configuration not stated)	n	59	n	n
c1ccc(-c2noc(CSc3nnnn3-c3ccccc3)n2)cc1	n	63	54	n
